Experiment [1] in a line: yeast TOR pathway RPL19A-GFP modulators, primary screen, cell-based, S. cerevisiae, multiplex flow cytometry (AID 1862; in the data active = percent of DMSO control GFP below about 86%;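 also: lower values mimic rapamycin by blocking the RPL19A rise seen in DMSO cells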). The conditions noted are these: S. cerevisiae RPL19A-GFP strain, flow cytometry fluorescence, 3 h; at 10 µM; stronger effect = lower value.
Experiment [2] in a line: modulators of MEP2-GFP levels in yeast, primary screen, S. cerevisiae, multiplex flow cytometry (AID 1867;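 active = GFP response, as percent of the DMSO control, above the screen-wide mean plus 3 SD, about 139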;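 also: median GFP channel fluorescence of barcode-gated MEP2-GFP cells measured by flow cytometry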). As to conditions: S. cerevisiae MEP2-GFP strain, 3 h, at 10 µM, stronger effect = higher value, 100% means same as DMSO wells. In general terms: A flow cytometer gives signals particle by particle.
Experiment [3] in a line: modulators of CIT2-GFP expression in yeast, primary screen, S. cerevisiae, GFP fusion, multiplex flow cytometry (AID 1870;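 active = percent response above a set limit, the screen-wide mean plus 3 SD, cut at about 130% in these data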;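 also: barcoded CIT2-GFP strain pooled with four other GFP strains with rapamycin as positive control; median GFP fluorescence per well over plate mean of DMSO wells so 100% = DMSO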). The conditions noted are these: 3 h, at 10 µM, stronger effect = higher value.
A short description of experiment [4]: modulators of LAP4-GFP expression in yeast, primary screen, S. cerevisiae, multiplex flow cytometry (AID 1873;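 active = GFP signal, as percent of the solvent control, above the screen mean plus 3 SD, about 149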). As to conditions: 3 h, at 10 µM, stronger effect = higher value.
Experiment [5] can be described thus: modulators of AGP1-GFP expression in yeast TOR pathway, primary screen, cell-based, multiplex flow cytometry, S. cerevisiae (AID 1887;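 active = GFP signal above the screen-wide mean plus 3 SD, that is over about 124.5% of the solvent control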;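 also: AGP1-GFP fusion strain of S. cerevisiae within a five-strain barcoded multiplex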). As to conditions: 3 h, at 10 µM, stronger effect = higher value.
Experiment [6] can be described thus: inhibitors of CD8+ T cell-vesicle binding, pilot screen, LFA-1/ICAM-1 modulator project, MLPCN validation set, flow cytometry (AID 2523).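 As to vesicle binding response: mean PE anti-B7-1 fluorescence of CD8+ cells relative to row control; 100% = QL9-loaded vesicles with DMSO vehicle in the same plate row.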 The conditions noted are these: 2C mouse CD8+ T cells, at 7 µM, stronger effect = lower value; double positive events: measured here: CD8+/vesicle+ event percentage.
In experiment [7] the target is Integrin beta-1 (Homo sapiens) + Integrin alpha-4 (Homo sapiens) (UniProt P13612+P05556). The experiment in a line: inhibition of HUTS-21 binding to VLA-4, pilot screen, VLA-4 allosteric modulator project, U937 cells, HUTS-21 mAb, flow cytometry, validation set (AID 2674;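 active = inhibition above 50%, about 3 SD of the validation set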;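 also: antibody binding induced by the VLA-4 ligand LDV present at three times its Kd; 0% = LDV ligand with antibody and no compound and 100% = antibody without LDV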). The conditions noted are these: HUTS-21 LIBS mAb binding, at 6.7 µM, stronger effect = higher value, binding induced by LDV ligand.
Integrin beta-1 (Homo sapiens) + Integrin alpha-4 (Homo sapiens), sequence (P05556 whole entry, looked up): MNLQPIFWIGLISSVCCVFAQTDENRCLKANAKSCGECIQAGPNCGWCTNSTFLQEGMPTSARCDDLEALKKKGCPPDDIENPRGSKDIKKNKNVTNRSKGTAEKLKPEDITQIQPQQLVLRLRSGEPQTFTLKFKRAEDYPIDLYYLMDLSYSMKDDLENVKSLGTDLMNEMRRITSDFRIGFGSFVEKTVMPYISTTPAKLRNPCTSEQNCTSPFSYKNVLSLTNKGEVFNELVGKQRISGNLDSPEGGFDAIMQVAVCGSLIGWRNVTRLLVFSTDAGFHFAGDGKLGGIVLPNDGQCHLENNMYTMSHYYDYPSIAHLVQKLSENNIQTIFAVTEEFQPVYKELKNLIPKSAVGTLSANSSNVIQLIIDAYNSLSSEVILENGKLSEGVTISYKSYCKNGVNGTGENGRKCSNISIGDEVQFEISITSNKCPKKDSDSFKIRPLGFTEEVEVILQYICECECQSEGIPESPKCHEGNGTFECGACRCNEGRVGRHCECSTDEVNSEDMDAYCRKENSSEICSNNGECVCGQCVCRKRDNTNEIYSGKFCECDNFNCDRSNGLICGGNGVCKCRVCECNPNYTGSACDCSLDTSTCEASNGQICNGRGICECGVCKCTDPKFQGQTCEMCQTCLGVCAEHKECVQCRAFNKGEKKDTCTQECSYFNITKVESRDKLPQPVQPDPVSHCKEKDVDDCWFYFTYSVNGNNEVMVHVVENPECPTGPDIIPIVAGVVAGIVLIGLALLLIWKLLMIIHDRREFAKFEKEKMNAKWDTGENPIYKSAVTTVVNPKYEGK
Integrin beta-1 (Homo sapiens) + Integrin alpha-4 (Homo sapiens), sequence (P13612 whole entry, looked up): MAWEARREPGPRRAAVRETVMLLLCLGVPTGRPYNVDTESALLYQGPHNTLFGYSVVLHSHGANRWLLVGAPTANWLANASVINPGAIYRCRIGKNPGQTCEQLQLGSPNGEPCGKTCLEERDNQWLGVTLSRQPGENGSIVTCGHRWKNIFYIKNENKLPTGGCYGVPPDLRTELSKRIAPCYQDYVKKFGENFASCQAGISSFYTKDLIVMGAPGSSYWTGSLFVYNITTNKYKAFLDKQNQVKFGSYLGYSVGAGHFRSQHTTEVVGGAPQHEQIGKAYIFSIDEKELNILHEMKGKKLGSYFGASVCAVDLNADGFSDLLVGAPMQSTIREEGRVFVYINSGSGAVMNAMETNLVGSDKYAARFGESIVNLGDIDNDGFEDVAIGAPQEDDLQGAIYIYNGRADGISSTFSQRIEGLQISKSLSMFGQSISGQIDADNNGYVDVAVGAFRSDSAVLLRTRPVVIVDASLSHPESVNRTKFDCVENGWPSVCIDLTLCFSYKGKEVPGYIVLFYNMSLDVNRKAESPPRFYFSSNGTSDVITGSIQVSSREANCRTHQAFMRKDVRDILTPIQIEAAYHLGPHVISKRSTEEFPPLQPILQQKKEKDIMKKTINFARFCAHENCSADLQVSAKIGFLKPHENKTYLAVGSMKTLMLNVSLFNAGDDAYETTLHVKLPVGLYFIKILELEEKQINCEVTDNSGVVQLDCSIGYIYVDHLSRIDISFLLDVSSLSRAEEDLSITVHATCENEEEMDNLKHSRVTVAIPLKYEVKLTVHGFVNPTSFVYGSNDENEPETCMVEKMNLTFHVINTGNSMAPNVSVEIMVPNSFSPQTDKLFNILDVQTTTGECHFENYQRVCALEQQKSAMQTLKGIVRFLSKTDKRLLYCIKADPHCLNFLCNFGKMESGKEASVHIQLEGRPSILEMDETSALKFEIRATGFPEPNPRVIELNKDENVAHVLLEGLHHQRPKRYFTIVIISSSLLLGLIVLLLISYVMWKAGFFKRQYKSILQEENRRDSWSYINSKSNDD

The nature of experiment [8]: superoxide lowering in aged yeast cells, pilot screen, validation compound set (AID 2706;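 active = superoxide response below 65% of plate, a cut near 3 SD across the whole screen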;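 also: yeast exposed to compound for one week at 30 degrees C before staining; 100% = mean of all compound wells on the same plate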). As to conditions: S. cerevisiae aging, superoxide DHE fluorescence; at 10 µM, stronger effect = lower value.
In experiment [9] the target is Beta-adrenergic receptor kinase 1 (Homo sapiens) (UniProt P25098). The experiment in a line: GRK2 binders displacing RNA aptamer, biochemical, validation, human GRK2, bead flow cytometry (AID 488806;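 active = aptamer binding inhibition above 30%, about 3 SD of noise from non-fluorescent compounds; inactive = inhibition at or below 30%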). As to conditions: bead-bound GRK2, FAM-aptamer displacement, at 10 µM, stronger effect = higher value.
Beta-adrenergic receptor kinase 1 (Homo sapiens), sequence (P25098 whole entry, looked up): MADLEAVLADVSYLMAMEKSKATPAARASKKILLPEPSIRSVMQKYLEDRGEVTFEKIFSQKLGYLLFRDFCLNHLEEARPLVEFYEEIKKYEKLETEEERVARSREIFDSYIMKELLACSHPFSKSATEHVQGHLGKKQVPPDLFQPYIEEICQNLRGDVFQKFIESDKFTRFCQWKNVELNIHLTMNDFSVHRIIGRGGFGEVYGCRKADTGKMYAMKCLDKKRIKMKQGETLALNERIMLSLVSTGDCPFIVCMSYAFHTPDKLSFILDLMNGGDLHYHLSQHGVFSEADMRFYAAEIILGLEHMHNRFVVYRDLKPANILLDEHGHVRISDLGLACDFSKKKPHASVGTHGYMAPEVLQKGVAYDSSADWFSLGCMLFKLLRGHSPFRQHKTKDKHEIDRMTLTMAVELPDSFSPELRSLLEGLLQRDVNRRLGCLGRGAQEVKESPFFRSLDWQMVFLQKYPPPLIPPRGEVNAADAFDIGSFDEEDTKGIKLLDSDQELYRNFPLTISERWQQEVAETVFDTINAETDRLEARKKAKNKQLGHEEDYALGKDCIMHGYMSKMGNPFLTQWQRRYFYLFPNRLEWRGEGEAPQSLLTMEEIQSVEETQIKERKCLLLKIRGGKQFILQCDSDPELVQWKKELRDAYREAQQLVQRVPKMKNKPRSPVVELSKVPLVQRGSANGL
The target in experiment [10] is AP-2 complex subunit beta (Homo sapiens) (UniProt P63010). Kind of experiment: inhibitors of arrestin peptide binding to AP2, pilot screen, biochemical, validation set, GST-AP2 beads, flow cytometry (AID 504541;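 active = inhibition above 54%, about 3 SD of non-fluorescent compounds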;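 also: AP2 carries R879A mutation and is captured from E. coli lysate; bead-bound FITC arrestin peptide fluorescence measuring arrestin peptide binding to AP2; 0% = DMSO wells and 100% = excess unlabeled arrestin peptide control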). As to conditions: FITC arrestin peptide, at 10 µM, stronger effect = higher value, AP2 beta2 appendage fragment, R879A mutant.
AP-2 complex subunit beta (Homo sapiens), sequence (P63010 whole entry, looked up, the tested form may be a part, one chain of several): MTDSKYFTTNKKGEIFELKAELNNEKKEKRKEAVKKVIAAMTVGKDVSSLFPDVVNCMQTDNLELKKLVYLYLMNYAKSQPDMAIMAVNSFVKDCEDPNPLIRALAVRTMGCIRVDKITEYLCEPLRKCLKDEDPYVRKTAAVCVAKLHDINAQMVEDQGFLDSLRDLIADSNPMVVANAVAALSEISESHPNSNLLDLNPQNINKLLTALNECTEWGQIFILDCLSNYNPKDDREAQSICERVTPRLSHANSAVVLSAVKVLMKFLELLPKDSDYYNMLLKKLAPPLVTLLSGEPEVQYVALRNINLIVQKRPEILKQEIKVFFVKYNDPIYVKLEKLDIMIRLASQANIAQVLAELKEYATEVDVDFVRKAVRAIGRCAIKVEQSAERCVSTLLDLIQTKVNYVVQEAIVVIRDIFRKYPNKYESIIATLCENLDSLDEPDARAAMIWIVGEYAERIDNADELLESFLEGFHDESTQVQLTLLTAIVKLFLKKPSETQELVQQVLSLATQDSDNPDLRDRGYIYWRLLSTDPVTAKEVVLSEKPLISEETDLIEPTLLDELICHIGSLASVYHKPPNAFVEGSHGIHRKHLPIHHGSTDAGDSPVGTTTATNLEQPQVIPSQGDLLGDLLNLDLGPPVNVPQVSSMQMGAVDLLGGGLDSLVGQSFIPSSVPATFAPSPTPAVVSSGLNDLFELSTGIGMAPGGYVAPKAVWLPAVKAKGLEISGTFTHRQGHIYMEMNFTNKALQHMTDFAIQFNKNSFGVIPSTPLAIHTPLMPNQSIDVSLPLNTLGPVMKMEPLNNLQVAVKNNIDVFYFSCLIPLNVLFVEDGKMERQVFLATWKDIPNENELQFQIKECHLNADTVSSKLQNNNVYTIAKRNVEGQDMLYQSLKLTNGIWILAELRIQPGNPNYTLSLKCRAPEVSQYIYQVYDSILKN
Experiment [11] can be described thus: yeast V-ATPase proton transport modulators, S. cerevisiae, pHLuorin, HTS validation (AID 504600; in the data active = response above about 15%;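 also: plate controls were DMSO for no effect and reference compound for full effect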). As to conditions: S. cerevisiae pHLuorin cytosolic pH, at 10 µM, stronger effect = higher value.
Experiment [12] concerns anti-desmoglein-3 scFv antibody binding to human DSG3. The experiment in a line: inhibitors of anti-DSG3 scFv binding to DSG3, pilot screen, biochemical, validation compound set, bead-based, flow cytometry (AID 588368;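 active = binding below the plate cutoff, the plate median minus 3 SD, with a reading above zero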;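 also: signal is the median channel fluorescence of bead-bound GFP antibody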). The conditions noted are these: Protein G beads, DSG3-Fc, scFv-GFP binding, at 10 µM, stronger effect = lower value.
Experiment [13] is described as follows: inhibitors of fungal efflux pumps CDR1, CDR2, MDR1, pilot screen, validation compound set, multiplex, phenotypic (AID 588506;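 active = efflux inhibition above 0.42, the validation set average plus 4 SD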;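 also: Nile Red retained in cells so higher fluorescence means more efflux inhibition; 0 = negative control wells and 1 = enniatin B 25 µM full block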). The conditions noted are these: S. cerevisiae pump-expressing triplex, Nile Red efflux flow cytometry; at 10 µM; stronger effect = higher value; the pumps come from Candida albicans.
Experiment [14] has as its target ATP-binding cassette sub-family B member 6 (Homo sapiens) (UniProt Q9NP58). Kind of experiment: ABCB6 transporter inhibitors, pilot screen, K562-ABCB6 cells, flow cytometry, validation set (AID 588550;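 active = inhibition above the screen-wide mean plus 3 SD, about 51%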;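 also: 0% = DMSO wells and 100% = benzethonium chloride 70 µM positive control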). As to conditions: K562-ABCB6 porphyrin accumulation, 1 h, at 10 µM, stronger effect = higher value.
A short description of experiment [15]: promoters of myeloid differentiation in arrested cells, primary screen, cell-based, GFP/MAC1 double positive, flow cytometry, validation set (AID 588685;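 active = differentiation response of at least 50%, scaled between solvent and reference control, from cells with both markers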;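 also: compound exposure lasts four days before antibody staining and flow analysis; 0% = DMSO wells and 100% = 5 µM fulvestrant positive control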). The conditions noted are these: ER-HoxA9 marrow cells, stronger effect = higher value, normalized: vehicle 0, fulvestrant 100.

Records with an inconclusive call do not appear. The source made the active and inactive calls.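 The calls were made as follows, unless noted: active = response below a set limit, under 55% cells CD8-positive and vesicle-bound, and CD8 cells' 90th-percentile brightness under 279; inactive = the rest.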

ATP-binding cassette sub-family B member 6 (Homo sapiens), sequence (Q9NP58 whole entry, looked up): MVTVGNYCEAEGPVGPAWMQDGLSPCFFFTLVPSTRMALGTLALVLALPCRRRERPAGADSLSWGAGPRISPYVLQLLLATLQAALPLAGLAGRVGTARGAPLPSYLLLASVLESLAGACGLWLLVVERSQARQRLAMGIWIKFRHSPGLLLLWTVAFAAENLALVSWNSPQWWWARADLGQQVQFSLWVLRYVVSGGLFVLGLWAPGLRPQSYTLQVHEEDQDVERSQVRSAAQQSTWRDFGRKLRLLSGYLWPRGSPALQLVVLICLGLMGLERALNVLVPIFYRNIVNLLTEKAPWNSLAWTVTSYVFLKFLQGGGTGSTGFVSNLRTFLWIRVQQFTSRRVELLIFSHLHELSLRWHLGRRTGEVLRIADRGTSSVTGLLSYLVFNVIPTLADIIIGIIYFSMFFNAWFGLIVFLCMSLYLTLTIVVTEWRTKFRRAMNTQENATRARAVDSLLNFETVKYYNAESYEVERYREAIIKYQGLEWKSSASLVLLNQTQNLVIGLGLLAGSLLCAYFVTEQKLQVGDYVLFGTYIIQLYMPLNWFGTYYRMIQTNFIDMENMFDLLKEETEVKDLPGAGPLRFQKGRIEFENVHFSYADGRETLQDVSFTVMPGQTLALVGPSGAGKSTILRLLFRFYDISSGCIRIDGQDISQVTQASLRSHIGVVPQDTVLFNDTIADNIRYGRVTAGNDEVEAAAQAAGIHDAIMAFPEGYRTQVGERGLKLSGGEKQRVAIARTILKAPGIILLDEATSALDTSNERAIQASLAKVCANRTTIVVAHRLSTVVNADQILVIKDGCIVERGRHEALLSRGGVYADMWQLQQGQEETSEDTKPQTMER

The term inhibition denotes the drop in the measured response relative to a control, in per cent. `CC(C)(C)[C@]1(O)CCN2C[C@H]3c4ccccc4CCc4cccc(c43)[C@@H]2C1`: the percent of DMSO control GFP in [1] was 106% (inactive). In addition, the GFP response vs DMSO was 97.9% (inactive) in experiment [2] and 102% (inactive) in [4]. Further, in experiment [3], the percent response of DMSO control is 112% (inactive). The GFP response, % of DMSO in [5] is 107% (inactive). The double positive events in experiment [6] was 35.9%. Moreover, the vesicle binding response in [6] is 134% (inactive). In addition, the inhibition in [7] is -20.8% (inactive); in experiment [10], -19.5% (inactive); in experiment [14], 6% (inactive). Also, the superoxide response (% of plate) in experiment [8] is 95.1% (inactive). Also, the aptamer binding inhibition in [9] is -4% (inactive). For the same molecule, in [11], the response is 1.63% (inactive). Moreover, the binding (% of control) in experiment [12] is 106% (inactive). Further, in experiment [13], the efflux inhibition (fraction of control) is -0.2 (inactive). Also, in [15], the differentiation response is 20.8% (inactive).
On to `COc1ccc2c(c1)c(CC(=O)O)c(C)n2C(=O)c1ccc(Cl)cc1`, for which the percent of DMSO control GFP in experiment [1] is 105% (inactive). The figures for the GFP response vs DMSO in experiment [2] and in experiment [4] were 96.9% (inactive) and 101% (inactive), respectively. Moreover, the percent response of DMSO control in experiment [3] is 109% (inactive). Further, in experiment [5], the GFP response, % of DMSO is 92.5% (inactive). This molecule also yielded a double positive events in experiment [6] of 50%. Also, in [6], the vesicle binding response was 173% (inactive). Also, the values for the inhibition in experiment [7], in experiment [10] and in [14] were -25.4% (inactive), -6.1% (inactive) and 10% (inactive), respectively. The superoxide response (% of plate) in [8] was 109% (inactive). Moreover, in experiment [9], the aptamer binding inhibition is 1% (inactive). Besides, the response in experiment [11] was 9.1% (inactive). In experiment [12], the binding (% of control) is 102% (inactive). In addition, in experiment [13], the efflux inhibition (fraction of control) is -0.01 (inactive). Also, in [15], the differentiation response is -13.1% (inactive).
In the case of `COc1ccc(C2N3CC4(C)CN2CC(C)(C3)C4)cc1OC` (stereo not given), the percent of DMSO control GFP in [1] is 103% (inactive). The values for the GFP response vs DMSO in experiment [2] and in [4] were 99.9% (inactive) and 87.3% (inactive), respectively. The percent response of DMSO control in experiment [3] is 107% (inactive). In [5], the GFP response, % of DMSO was 107% (inactive). The double positive events in [6] worked out at 52.7%. Besides, the vesicle binding response in experiment [6] is 177% (inactive). Further, the values for the inhibition in experiment [7], in experiment [10] and in experiment [14] were -0.24% (inactive), 9.79% (inactive) and 6% (inactive), respectively. In addition, the superoxide response (% of plate) in [8] is 96.9% (inactive). The aptamer binding inhibition in experiment [9] is 1% (inactive). The response in experiment [11] was 2.37% (inactive). Also, in experiment [12], the binding (% of control) is 99% (inactive). The efflux inhibition (fraction of control) in experiment [13] is -0.09 (inactive). Besides, the differentiation response in [15] was -13.1% (inactive).
As for `CCN(CC)C(=O)c1ccc(O)c(OC)c1`, in experiment [1], the percent of DMSO control GFP is 94.2% (inactive). Moreover, the GFP response vs DMSO in experiment [2] and in experiment [4] was 102% (inactive) each time. Further, the percent response of DMSO control in [3] was 98.8% (inactive). In [5], the GFP response, % of DMSO was 102% (inactive). The double positive events in experiment [6] turned out to be 53.9%. In addition, the vesicle binding response in experiment [6] is 118% (inactive). The inhibition is 25.9% (inactive) in [7], -2.62% (inactive) in [10] and 15% (inactive) in experiment [14]. Further, in [8], the superoxide response (% of plate) was 89% (inactive). Besides, in [9], the aptamer binding inhibition was 0% (inactive). Also, the response in experiment [11] was 0.77% (inactive). In addition, the binding (% of control) in experiment [12] is 101% (inactive). Moreover, in [13], the efflux inhibition (fraction of control) is 0.29 (inactive). Further, in [15], the differentiation response was -9.89% (inactive).
On to `Cc1cnc(C(=O)NCCc2ccc(S(=O)(=O)NC(=O)NC3CCCCC3)cc2)cn1`, for which the percent of DMSO control GFP in experiment [1] was 93.9% (inactive). The GFP response vs DMSO in experiment [2] is 93.8% (inactive); in experiment [4], 92.3% (inactive). Also, in experiment [3], the percent response of DMSO control is 110% (inactive). In experiment [5], the GFP response, % of DMSO was 92.2% (inactive). Moreover, the double positive events in experiment [6] came out at 65%. For the same molecule, the vesicle binding response in experiment [6] was 230% (inactive). Further, the inhibition in [7] is -9.57% (inactive); in [10] it was -11.4% (inactive); in experiment [14], 4% (inactive). Also, the superoxide response (% of plate) in experiment [8] is 95.2% (inactive). Further, in experiment [9], the aptamer binding inhibition is 2% (inactive). Further, the response in [11] is -3.18% (inactive). In addition, the binding (% of control) in experiment [12] is 104% (inactive). The efflux inhibition (fraction of control) in [13] is -0.12 (inactive). Also, the differentiation response in experiment [15] was -3.43% (inactive).

For the origin of these results see PubChem BioAssay.
